From PubChem BioAssay come the findings set out here.

Assay [1] in a line: resazurin metabolic signal in HepG2 cells – cell-based, resazurin fluorescence, 24 h, PK04 Diversity Set, profiling panel (AID 1172). The note with it: HepG2 viability, higher = more signal. (In general: The colour change of resazurin is a common sign of viable cells or microbes.)
A short description of assay [2]: budding yeast growth changes without added modifier – OD600, strain BY4716, 24 h, basal condition, primary screen (AID 1173). The note with it: S. cerevisiae BY4716 growth, OD600, 24 h; higher = more signal, called active from +8 up or from −8 down.
The nature of assay [3]: viability profiling in MM1S myeloma cells – cell-based, resazurin fluorescence, basal, 24 h, PK04 Diversity Set, profiling panel (AID 1174).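 Further: MM1S multiple myeloma cell line.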 The following applies: higher = more signal, called active from +8 up or from −8 down.
In assay [4] the target is Dihydroorotate dehydrogenase (quinone), mitochondrial (Plasmodium falciparum (isolate 3D7)) (UniProt Q08210). The assay is described as follows: inhibition of P. falciparum DHODH – biochemical, C-terminal His tag, absorbance 600 nm, primary screen (AID 1175).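 Further: recombinant parasite enzyme with a five histidine tag at its C terminus.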 The following applies: PfDHODH enzyme, DCIP absorbance 600 nm; higher = more signal, called active from +8 up or from −8 down.

The nature of assay [5]: inhibition of PAO1 biofilm formation – strain PAO1, LB-PBS medium, absorbance 600 nm, primary screen (AID 1176). The note with it: P. aeruginosa PAO1 growth/biofilm, A600, 12 h; higher = more signal.
Assay [6] in a line: growth modulation of vineyard yeast isolate – strain RM11-1a, OD600, basal, 24 h, primary screen (AID 1177).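 Further: cultures grown under basal conditions with no added stressor.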 The following applies: S. cerevisiae RM11-1a growth, OD600, 24 h; higher = more signal, called active from +8 up or from −8 down.
Assay [7] can be described thus: growth of efflux-deficient E. coli DRC39 – strain DRC39, OD650, 24 h, E. coli filamentation inducers, primary screen (AID 1178).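 Further: growth measured as culture turbidity by optical density at 650 nm.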 The following applies: E. coli DRC39 acrAB, higher = more signal, called active from +8 up or from −8 down.
A short description of assay [8]: growth of efflux-deficient E. coli DRC39 – strain DRC39, OD650, 48 h, E. coli filamentation inducers, primary screen (AID 1179).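 Further: screen aims at cell division blockers that make cells filament.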 The note with it: E. coli DRC39 delta-acrAB growth, higher = more signal, called active from +8 up or from −8 down.
Assay [9] is described as follows: viability profiling in RPMI8226 myeloma cells – cell-based, resazurin fluorescence, basal, 24 h, PK04 Diversity Set, profiling panel (AID 1180).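 Further: RPMI8826 multiple myeloma cell line at 5000 cells per well.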 The note with it: higher = more signal.
Assay [10] concerns the target E3 ubiquitin-protein ligase XIAP (Homo sapiens) (UniProt P98170). The assay is described as follows: small molecules binding XIAP protein – biophysical, small-molecule microarray, fluorescence 635 nm, primary screen (AID 1181).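 Further: score merges 667 nm emission and signal to noise over triplicate slides.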 The following applies: higher = more signal.
Assay [11] has as its system XIP peptide (Xip251-270) binding. The assay is described as follows: XIP fragment 251-270 binding compounds – biochemical, small-molecule microarray, fluorescence 635/667 nm, 0.1 µg/mL protein, primary screen (AID 1182). The following applies: fluorescent protein binding, 635 nm, higher = more signal, called active from +8 up or from −8 down.
Assay [12] concerns XIP peptide (Xip251-270). The assay is described as follows: compounds binding XIP fragment 251-270 – biochemical, small-molecule microarray, fluorescence 635/667 nm, 0.5 µg/mL protein, primary screen (AID 1183). The note with it: fluorescence 635 nm, higher = more signal.
Assay [13] in a line: blood-stage malaria parasite viability loss – strain 3D7, DAPI fluorescence, 100 nL, primary screen (AID 1184).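 Further: parasites grown inside human red blood cells in medium with human serum.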 The note with it: P. falciparum 3D7 growth, 3 d, higher = more signal.
The target in assay [14] is Homeobox protein Hox-A13 (Mus musculus) (UniProt Q62424). The assay is described as follows: disruptors of Hoxa13 oligonucleotide interaction – biochemical, fluorescence polarization, labeled oligonucleotide, primary screen (AID 1185). The note with it: Hoxa13:DNA binding, 15 min, higher = more signal, called active from +8 up or from −8 down. For orientation: Polarisation of emitted light reports the rotation of a fluorescent probe.

Assay [15] is described as follows: blockers of DNA damage checkpoint Chk1 activation – imaging, HeLa, hydroxyurea, phospho-Chk1 antibody, percent positive cells, primary screen (AID 1186). The following applies: hydroxyurea-induced phospho-Chk1 immunofluorescence imaging, higher = more signal.
A short description of assay [16]: blockers of DNA damage checkpoint Chk1 activation – imaging, HeLa, hydroxyurea, phospho-Chk1 nuclear intensity, primary screen (AID 1187). The following applies: hydroxyurea-induced phospho-Chk1 immunofluorescence imaging, higher = more signal.

The source made the active and inactive calls. Unless noted, how the calls were made is not given here.

Chain of E3 ubiquitin-protein ligase XIAP (Homo sapiens) (P98170 whole entry, looked up, the tested form may be a part): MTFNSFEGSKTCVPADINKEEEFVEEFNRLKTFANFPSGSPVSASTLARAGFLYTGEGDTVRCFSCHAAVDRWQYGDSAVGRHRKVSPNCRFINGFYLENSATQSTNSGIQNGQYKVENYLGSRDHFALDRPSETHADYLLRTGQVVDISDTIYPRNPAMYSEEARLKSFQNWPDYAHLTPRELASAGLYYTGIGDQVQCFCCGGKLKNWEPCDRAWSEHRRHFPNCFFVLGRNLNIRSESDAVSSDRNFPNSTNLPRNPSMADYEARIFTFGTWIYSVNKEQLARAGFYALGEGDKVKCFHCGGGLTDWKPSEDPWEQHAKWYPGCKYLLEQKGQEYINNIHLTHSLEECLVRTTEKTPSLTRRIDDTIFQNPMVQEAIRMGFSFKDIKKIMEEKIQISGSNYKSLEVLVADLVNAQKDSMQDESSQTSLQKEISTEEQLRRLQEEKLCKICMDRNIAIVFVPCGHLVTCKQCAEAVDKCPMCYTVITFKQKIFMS
Chain of Homeobox protein Hox-A13 (Mus musculus) (Q62424 whole entry, looked up): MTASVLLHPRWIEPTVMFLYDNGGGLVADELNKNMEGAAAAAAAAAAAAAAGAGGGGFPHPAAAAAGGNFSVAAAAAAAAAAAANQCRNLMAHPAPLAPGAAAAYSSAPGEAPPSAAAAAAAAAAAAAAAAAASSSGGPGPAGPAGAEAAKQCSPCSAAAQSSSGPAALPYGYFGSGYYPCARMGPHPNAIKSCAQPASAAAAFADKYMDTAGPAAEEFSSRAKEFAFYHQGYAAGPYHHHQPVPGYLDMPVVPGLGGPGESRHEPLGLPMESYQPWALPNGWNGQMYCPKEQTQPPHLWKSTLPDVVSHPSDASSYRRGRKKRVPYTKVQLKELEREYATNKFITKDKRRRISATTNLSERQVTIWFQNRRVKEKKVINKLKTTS
Chain of Dihydroorotate dehydrogenase (quinone), mitochondrial (Plasmodium falciparum (isolate 3D7)) (Q08210 whole entry, looked up): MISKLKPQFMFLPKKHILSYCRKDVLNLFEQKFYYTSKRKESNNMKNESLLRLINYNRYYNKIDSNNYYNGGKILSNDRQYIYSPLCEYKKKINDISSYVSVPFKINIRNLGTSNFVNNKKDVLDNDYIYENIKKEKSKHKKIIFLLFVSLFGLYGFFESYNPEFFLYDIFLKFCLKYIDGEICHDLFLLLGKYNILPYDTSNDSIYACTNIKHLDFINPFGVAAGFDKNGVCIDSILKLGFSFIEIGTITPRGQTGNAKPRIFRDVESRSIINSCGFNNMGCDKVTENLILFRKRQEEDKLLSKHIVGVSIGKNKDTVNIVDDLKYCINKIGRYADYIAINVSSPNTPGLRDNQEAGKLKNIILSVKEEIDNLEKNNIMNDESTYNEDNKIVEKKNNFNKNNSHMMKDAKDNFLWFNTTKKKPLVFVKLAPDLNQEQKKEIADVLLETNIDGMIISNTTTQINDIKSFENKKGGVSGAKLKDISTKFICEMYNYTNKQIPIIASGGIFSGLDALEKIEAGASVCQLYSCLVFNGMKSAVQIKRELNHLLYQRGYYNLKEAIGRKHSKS

In the case of `C=CCOC(=O)[C@H]1[C@@H]2C(=O)O[C@@H](c3ccccc3)[C@@H](c3ccccc3)N2[C@@H](c2ccc(OCCOC(=O)[C@H]3C[C@H]4C(=O)N[C@@H](CCCC[N+](C)(C)C)C(=O)N4[C@H]3c3cccc(OCCO)c3)cc2)[C@]12C(=O)Nc1ccc(I)cc12`, the z-score in [1] was -0.346; in assay [2], 1.44 (inactive); in [3], -0.0145 (inactive); in [5], 4.03 (inactive); in [6], 2.44 (inactive); in assay [7] it was 0.186 (inactive). Also, the z-score in assay [8] was 0.57 (inactive); in [9], 0.208; in assay [13], -1.87; in [14], 1.47 (inactive); in [15], -0.714 (inactive); in [16], -0.783 (inactive). In addition, the composite z-score in [4] was -2.44 (inactive); in [10], -0.0373; in [11], 0.261 (inactive); in [12], 0.617.

On to `COc1ccc([Si](C)(C)[C@H]2[C@H](CCn3cc([C@H](O)c4ccccc4)nn3)O[C@@]3(C(=O)N(Cc4ccc(N5CCC5=O)cc4)c4ccccc43)[C@@H]2C)cc1`, for which the z-score is -0.225 in assay [1]; 0.309 (inactive) in assay [2]; -0.771 (inactive) in assay [3]; 0.401 (inactive) in assay [5]; 1.07 (inactive) in assay [6]; 0.0302 (inactive) in assay [7]. Besides, the z-score in assay [8] is -0.422 (inactive); in [9], -0.0897; in [13], -1.87; in assay [14], -2.79 (inactive); in assay [15], -0.162 (inactive); in assay [16] it was -0.628 (inactive). The composite z-score in assay [4] was 0.65 (inactive); in assay [10], -0.022; in assay [11], 0.588 (inactive); in assay [12], 0.576.

With `CCCC[C@@H]1C[C@H]1[C@@H](NC(=O)c1cccnc1)c1ccc(-c2ccccc2)cc1`, the z-score in assay [1] is 1.6; in assay [2], -3.34 (inactive); in assay [3], 1.1 (inactive); in assay [5] it was -0.0982 (inactive); in [6] it was -0.402 (inactive); in assay [7], -0.88 (inactive). Moreover, the z-score in assay [8] is -0.762 (inactive); in [9] it was 2.9; in assay [13], -0.814; in assay [14] it was -3.43 (inactive); in assay [15], 0.577 (inactive); in assay [16], 0.452 (inactive). For the same compound, the composite z-score was -0.106 (inactive) in assay [4], 0.0302 in assay [10], -0.414 (inactive) in assay [11] and -0.0356 in [12].

`CCCCC(=C=CC[C@@H](O)c1ccc(OCCO)cc1)C[C@@H](O)COCc1ccccc1`: the z-score in assay [1] is 0.931; in [2], -5.91 (inactive); in assay [3], -0.301 (inactive); in assay [5], 0.637 (inactive); in [6], -3.31 (inactive); in assay [7], 1.9 (inactive). In addition, the z-score was 1.55 (inactive) in [8]; -0.342 in [9]; -2.73 in [13]; -4.47 (inactive) in assay [14]; -0.263 (inactive) in assay [15]; 0.737 (inactive) in assay [16]. For the same compound, the composite z-score in assay [4] was -2.29 (inactive); in [10] it was 0.124; in assay [11], 0.117 (inactive); in assay [12], 0.408.

For the compound `COc1ccc([Si](C)(C)[C@@H]2[C@@H](CCO)O[C@]3(C(=O)N(Cc4cccc(N5C(=O)c6cccc7cccc5c67)c4)c4ccccc43)[C@H]2C)cc1`, the z-score in assay [1] is -1.83; in [2] it was 1.34 (inactive); in [3], -2.77 (inactive); in [5] it was 1.53 (inactive); in assay [6], 5.01 (inactive); in assay [7], 1.55 (inactive). Moreover, the z-score is 0.97 (inactive) in assay [8]; -3.49 in [9]; -2.52 in assay [13]; -1.52 (inactive) in assay [14]; -0.758 (inactive) in assay [15]; 0.0003 (inactive) in assay [16]. Moreover, the composite z-score in assay [4] was 0.518 (inactive); in [10], -0.0351; in assay [11], 0.875 (inactive); in [12] it was 0.635.

In the case of `C[C@]1(C(=O)O)c2ccccc2C(=O)N(Cc2ccccc2)[C@H]1c1ccc(CO)cc1`, the z-score in assay [1] was 0.244; in [2], 0.451 (inactive); in assay [3] it was 0.936 (inactive); in assay [5], -0.633 (inactive); in assay [6], 1.91 (inactive); in assay [7], -0.0256 (inactive). The z-score in assay [8] was -0.373 (inactive); in [9] it was 0.988; in assay [13] it was -0.393; in assay [14], -1.72 (inactive); in assay [15] it was -0.107 (inactive); in [16], 0.194 (inactive). Further, the composite z-score in assay [4] was 0.798 (inactive); in [10], 0.013; in assay [11], -0.339 (inactive); in assay [12] it was 0.416.

As for `O=C1C[C@@](C(=O)NCC(F)(F)F)(c2ccc([N+](=O)[O-])cc2)[C@@H](c2ccc(CO)cc2)N1C1CCCCC1`, the z-score in assay [1] is -0.289; in [2], -0.693 (inactive); in assay [3] it was -0.39 (inactive); in assay [5], 0.416 (inactive); in [6], -0.815 (inactive); in [7], 0.659 (inactive). The z-score in assay [8] is 0.0421 (inactive); in assay [9], -0.12; in assay [13] it was 0.0369; in [14], -4.46 (inactive); in [15], -0.0554 (inactive); in [16] it was -0.32 (inactive). The composite z-score in assay [4] was -0.356 (inactive); in assay [10] it was -0.209; in assay [11], 0.925 (inactive); in assay [12] it was 0.871.

`COCC(=C=CC[C@H](O)c1cccc(OCCO)c1)C[C@H](O)c1ccccn1`: the z-score is 1.51 in assay [1]; 1.65 (inactive) in [2]; 0.959 (inactive) in assay [3]; 0.437 (inactive) in assay [5]; 1.07 (inactive) in assay [6]; 1.38 (inactive) in assay [7]. Moreover, the z-score in assay [8] was 1.23 (inactive); in assay [9] it was 1.66; in assay [13], -0.737; in [14], -4.27 (inactive); in assay [15], -0.028 (inactive); in assay [16], 0.745 (inactive). The composite z-score in assay [4] was -0.672 (inactive); in assay [10], -0.0453; in [11], 0.198 (inactive); in assay [12], 0.157.
